AmpC no deterg = blocks E. coli AmpC beta-lactamase in detergent-free assay | P00811 | AmpC nitrocefin hydrolysis, absorbance 480 nm, 0.0001% Triton | Potency, µM (series often up to 57.1 µM), inactives show top-dose activity change, negative = inhibition, hits mostly inhibitors | 330,000 tested, 0.52% active | AID 485341;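 further: potency means the concentration at half of the fitted maximal effect; plate controls were no compound for no effect and no enzyme for full effect; nearly all actives have a fitted effect of over 20% in size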
Target sequence (P00811 whole entry, looked up): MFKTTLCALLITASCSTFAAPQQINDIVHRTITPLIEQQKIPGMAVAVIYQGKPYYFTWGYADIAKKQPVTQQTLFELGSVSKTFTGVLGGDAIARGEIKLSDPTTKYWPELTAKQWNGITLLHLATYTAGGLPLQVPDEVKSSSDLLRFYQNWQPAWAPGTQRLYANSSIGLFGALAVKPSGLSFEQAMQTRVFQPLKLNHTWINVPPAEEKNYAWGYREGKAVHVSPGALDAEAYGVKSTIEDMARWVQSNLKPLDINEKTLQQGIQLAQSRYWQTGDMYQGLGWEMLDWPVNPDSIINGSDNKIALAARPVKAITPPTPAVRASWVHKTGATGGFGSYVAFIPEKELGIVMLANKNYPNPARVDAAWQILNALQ
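AmpC (5.3 nM in the dispensed reagent) in 20 mM phosphate pH 7.0 with 0.01% (detergent screen) or 0.0001% Triton X-100 was preincubated with compounds for 15 min at room temperature. Nitrocefin was then added from an 800 uM solution, and hydrolysis was followed at 480 nm.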
NS1 inh = influenza NS1 inhibition. Potency, µM (doses to about 46.1 µM), inactives show top-dose activity, positive = more growth. 270,000 tested, 0.4% active. AID 2326; calls by dose curve; further: potency means the concentration at half of the fitted maximal effect; actives are rising curves; nearly all actives have a fitted effect of over 50% in size
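A cell-based growth assay was used: compounds that relieve NS1-induced slow growth of budding yeast raise OD600. Assay medium was yeast nitrogen base with ammonium sulphate and -URA supplement, pH 6.0, with 2% galactose.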
AmpC detergent = AmpC beta-lactamase inhibition with detergent present; P00811; AmpC hydrolysis of nitrocefin, absorbance 480 nm, 0.01% Triton; Potency, µM (doses to about 114 µM), without a hit: top-dose activity change, negative = inhibition, most hits filed as inhibitors; 370,000 tested, 0.041% active; AID 485294;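 further: potency means the concentration at half of the fitted maximal effect; 0% = no-compound wells and -100% = no-enzyme wells; nearly all actives have a fitted effect of over 25% in size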
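20 mM phosphate pH 7.0 + 0.01% (detergent screen) or 0.0001% Triton X-100; 5.3 nM AmpC reagent; cpd preinc 15 min RT; nitrocefin (800 uM stock) to start; A480 q20 s × 4 min; Activity was normalised to no-enzyme and no-compound control wells.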
Cycloheximide cs = counter-screen hit for Shiga toxin inhibitors, cycloheximide; cell reporter, cycloheximide protein synthesis inhibition counterscreen; max response, %; 300,000 tested, 12% active; AID 2314; in the data active means max response mostly above about 13%, no sharp cut-off; inactive means mostly below about 14%; further: read at 38.3 µM for the half of the compounds with a filed dose; 0% is about no effect
Shiga inhibitor = inhibitors of Shiga toxin in Vero cells; Vero cells, Shiga toxin protein synthesis inhibition reporter; 290,000 tested, 9.2% active; inhibition, % at 38.7 µM; in the data active means inhibition mostly above about 28%, no sharp cut-off; inactive means mostly below about 43%; further: 0% is about no effect
Numbers without * were called inactive; i = inactive; ? = inconclusive; / = no result given; [ ] = another dose, or the depositor's remark. Shown is part of a subset that was picked to be rich in hits. Unless noted, the call rests on the fitted dose curve; in most records, active means well fitted curve in the direction sought with a large enough effect; inconclusive means small, poorly fitted or top-dose-only effect, or another doubt; inactive means no such curve, though single readings can be large; an effect the other way counts as inactive or inconclusive.

SMILES	AmpC no deterg	NS1 inh	AmpC detergent	Cycloheximide cs	Shiga inhibitor
COc1cccc(NC(=O)c2nc3nc(C)cc(C(F)F)n3n2)c1	45µM*	-1%	-10%	-3	16
CCN(C(=O)COC(=O)c1c(C)nn(-c2ccccc2)c1C)C1CCS(=O)(=O)C1 (stereo not drawn)	0%	/	-6%	16*	43*
Cc1ccccc1OCC(=O)Nc1ccccc1C(=O)OCc1cc(=O)n2nc(C3CC3)sc2n1	/	/	4%	/	/
CCCCn1c(N)c(N(CCOC)C(=O)CSc2n[nH]c(-c3ccc(OC)cc3)n2)c(=O)[nH]c1=O	-10%	-6%	3%	16	2
CSCC[C@H](NC(=O)[C@H](CC(C)C)NC(=O)CNC(=O)[C@@H]1CCCN1C(=O)[C@H](Cc1ccccc1)NC(=O)[C@H](Cc1ccccc1)NC(=O)[C@H](CC(=O)O)NC(=O)[C@H](Cc1cnc[nH]1)NC(=O)[C@H](CCSC)NC(=O)[C@@H](N)CC(=O)O)C(N)=O	/	/	/	-4	-6
COc1ccc(-n2ccn(Cc3ccc(C)cc3)c(=O)c2=O)cc1OC	/	/	-10%	/	/
CCn1cc(C2=NC(CCSC)CO2)c2ccccc21 (stereo not drawn)	51%	/	-4%	18*	43
COc1ccc(CNC(=O)C2CCCN(C(=O)c3cnn(-c4ccc(F)cc4)c3-n3cccc3)C2)cc1 (stereo not drawn)	/	/	12%	/	/
Cc1cccc(Oc2ccc(Cl)cc2N)c1	-36%	/	1%	34*	89*
CCCCCC(=O)Nc1ccc(-c2csc(C)n2)cc1	3%	1%	-10%	46*	77*
COc1cc(CNn2c(C)n[nH]c2=S)cc(Cl)c1OCC(=O)NC(C)(C)C	24%	9%	-12%	11*	21
COc1ccccc1-c1nnc(Nc2nc3c(OC)cccc3s2)o1	-21%	3%	-5%	12	45*
O=C(COC(=O)c1ccco1)Nc1nc2ccc([N+](=O)[O-])cc2s1	-37%	8%	-4%	19	2
O=C(Nc1ccc(N2CCOCC2)cc1)c1cnsn1	-13%	-5%[9.22 µM]	-13%	1	-13
Cc1ccc(C(=O)OCCn2cc(C#N)c(=O)[nH]c2=O)cc1	-11%	-1%	8%	10	-12
CCc1ccc(CNc2ncnc3onc(-c4ccc(Cl)cc4)c23)cc1	/	/	3%	/	/
COc1cccc(-n2nnnc2SCC(=O)Nc2nc3c(s2)CCCC3)c1	-36%	10%	?	25*	87*
COc1ccc(NC(=O)C2CCN(C(=O)c3cccs3)CC2)cc1	-10%	-4%	-2%	1	-12
N#C/C(=C\c1ccc(Cl)c([N+](=O)[O-])c1)c1ccccn1	-6%[2.29 µM]	0%	-9%	12	-11
CCc1ccc(S(=O)(=O)c2nnn3c2nc(Nc2ccc(F)cc2)c2cc(Cl)ccc23)cc1	/	/	15%	/	/
O=[N+]([O-])c1ccccc1S(=O)(=O)N1CCCc2ccccc21	-26%	-22%	?	30*	/
Cc1cc(Nc2ncc(Cl)cc2Cl)n[nH]1	-19%	-12%	?	15*	74
COc1ccc(CC(=O)Nc2ccc(-c3nc4cc(C)ccc4o3)c(O)c2)cc1OC	-13%	?	1%	33*	70
CC1CCCN(S(=O)(=O)c2ccc(NC(=O)c3nc(SC(C)C)ncc3Cl)cc2)C1 (stereo not drawn)	/	/	-8%	/	/
Clc1ccc(N=c2ssnc2Cl)cc1	-37%	-51%	-15%	11	40*
SMILES	AmpC no deterg	NS1 inh	AmpC detergent	Cycloheximide cs	Shiga inhibitor
C/C(=C\C(=O)c1ccccc1)NCc1ccc(F)cc1	-19%	-4%	2%	60*	110*
O=C(NCc1ccccc1)c1cc(-n2cnnc2)ccc1Cl	-10%	-6%	-10%	-2	-35
CC1=C(C(=O)NCc2ccc(Cl)cc2)C2(CCC(C)CC2)OC1=O (stereo not drawn)	36%	-1%	1%	-2	5
O=C(CCc1ccccc1)NCc1ccc(F)cc1	-3%	1%	-16%	-1	-2
COc1ccccc1C(=O)Nc1ccc(C(=O)/C=C/c2cccs2)cc1	-7%	2%	?	18*	22
O=C(Nc1cccnc1)c1sc(Nc2ccccc2)nc1-c1ccccc1	-26%	25%	-13%	-1	-18
O=C(c1ccco1)N1CCN(Cc2ccccc2Br)CC1	2%	2%	-6%	34*	56*
COc1ccc(Br)c(C(=O)Nc2cc3c(cc2N2CCOCC2)n(C)c(=O)n3C)c1	/	/	15%	/	/
CCOC(=O)c1cccc(NC(=S)NC(=O)c2cccnc2)c1	39%	6%	4%	-2	11
CC1=C(C)CC(C(=O)NCc2ccccn2)C(C(=O)O)C1 (stereo not drawn)	-13%	2%	3%	-1	1
CN(C(=O)CSc1nnc(Cc2cccs2)n1C1CC1)C1CCS(=O)(=O)C1 (stereo not drawn)	-6%	/	0%	/	/
Cc1cc(-c2nc(-c3ccc(C(C)(C)C)cc3)no2)no1	-20%	0%	5%	39*	53*
COc1ccc(NC(=O)c2ccc(S(=O)(=O)N3CCOCC3)o2)cc1	-16%	2%	5%	15	10
Cc1cc(NC(=O)c2c(Cl)cccc2Cl)no1	3%	3%	0%	-2	-3
O=c1cc(-c2ccc(F)cc2F)[nH]c2ccc(F)cc12	/	/	/	21	i
CN(c1ccc(F)cc1)S(=O)(=O)N1CCCC(C(=O)NCCc2ccccc2)C1 (stereo not drawn)	/	/	-7%	/	/
CN(CC(=O)Nc1cccc(F)c1)C(=O)c1ccc(-c2ccc(Cl)cc2)o1	-7%	-55%	5%	23*	71*
O=C(Nc1nc2ccccc2n1CCOc1ccc(Cl)cc1)c1ccco1	-25%	-62%	0%	20*	49
Cc1ccc2c(=O)cc(C(=O)Nc3c(C(=O)c4ccccc4)oc4ccccc34)oc2c1C	/	/	0%	/	/
COc1ccc(OC)c(N2C(=O)/C(=C/c3ccco3)C(=O)NC2=S)c1	18µM*	10%	50µM*	-5	-2
CC(C)(C)NC(=O)/C=C/c1ccc(C(F)(F)F)cc1	1%	-14%	7%	76*	96*
CCn1c(=NC(=O)C2COc3ccccc3O2)sc2c(OC)ccc(OC)c21 (stereo not drawn)	-12%	6%	5%	-4	9
CC(C)(CNC(=O)c1cccs1)CNC(=O)c1cccs1	-14%	-5%	-13%	-2	24
O=C(NCCc1ccccc1)C(=O)c1cn(CC(=O)N2CCCC2)c2ccccc12	104%	4%	?	19*	6
O=C(/C=C/c1cccc([N+](=O)[O-])c1)NCCSCc1ccc(Cl)cc1	-24%	-13%	4%	-1	-7
SMILES	AmpC no deterg	NS1 inh	AmpC detergent	Cycloheximide cs	Shiga inhibitor
COc1ccc(N2CC(NC(=O)c3ccc(S(=O)(=O)N4CCOCC4)cc3)CC2=O)cc1OC (stereo not drawn)	/	/	2%	/	/
O=c1cc(-c2ccc(O)cc2)oc2cc(O[C@@H]3O[C@H](CO)[C@H](O)[C@H](O)[C@H]3O)cc(O)c12	/	/	/	49	29
CCc1ccccc1N(CC(=O)NC(C)c1ccccc1)S(C)(=O)=O (stereo not drawn)	-7%	6%	?	1	/
CCn1nnnc1SCC(=O)c1ccc(C)cc1	-17%	1%	3%	38*	121*
COc1cccc2cc(S(=O)(=O)c3ccccc3)c(=Nc3ccc4c(c3)OCCO4)oc12	3.5µM*	5%	-6%	-1	17
COc1ccc2cc(C(N)=O)/c(=N\NC(=O)c3ccccc3)oc2c1	-27%	-6%	0%	44*	68*
CCCC(=O)Nc1nnc(-c2ccc3c(c2)OCO3)s1	-3%	-5%	0%	-1	-3
Cc1cc(=O)[nH]c(N/N=C/c2ccccc2Cl)n1	-11%	9%	0%	1	-2
CN1C[C@H](c2ccccc2)C(O)([C@]2(c3ccccc3)CN(C)C[C@@H](c3ccccc3)C2=O)[C@H](c2ccccc2)C1 (stereo partly drawn)	/	-3%	/	/	/
Nc1n[nH]c(N)c1N=Nc1ccccc1F	-20%	5%	-2%	17*	24
Oc1cc(CN2COc3ccccc32)c(O)cc1CNC1CCCCC1	/	3%	/	/	/
